# PMC7862700, “An all-to-all approach to the identification of sequence-specific readers for epigenetic DNA modifications on cytosine”
# What was measured:
# Assay in all cases: DAPPL (digital affinity profiling via proximity ligation, sequencing); 10 mM Tris-HCl pH 7.5, 50 mM NaCl, 1 mM DTT, 4% glycerol, room temperature, 30 min; GST-TFs on glutathione beads, 16-mer random dsDNA library, 0.1% formaldehyde crosslink after washing; high values mean tight binding
# FLI1 = molecular target: T1, FLI1 (Homo sapiens, UniProt Q01543 1-452); conditions: protein: recombinant; tags: N-terminal GST; dsDNA, one strand shown
# T1 sequence: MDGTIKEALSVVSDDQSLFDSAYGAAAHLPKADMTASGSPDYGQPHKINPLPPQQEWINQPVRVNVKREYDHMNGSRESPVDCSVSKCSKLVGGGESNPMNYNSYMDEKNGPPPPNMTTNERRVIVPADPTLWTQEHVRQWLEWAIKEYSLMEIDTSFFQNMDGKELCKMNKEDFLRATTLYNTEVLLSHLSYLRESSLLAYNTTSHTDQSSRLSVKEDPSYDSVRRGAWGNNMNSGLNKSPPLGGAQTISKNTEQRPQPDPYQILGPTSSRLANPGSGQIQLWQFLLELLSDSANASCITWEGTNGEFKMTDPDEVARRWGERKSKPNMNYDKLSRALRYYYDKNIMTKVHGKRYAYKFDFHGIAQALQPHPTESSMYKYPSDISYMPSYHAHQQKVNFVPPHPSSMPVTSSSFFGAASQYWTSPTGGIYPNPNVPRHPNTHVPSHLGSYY
# Summary of the method: (§1)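 GST fusions of human transcription factors were expressed in yeast and captured with glutathione beads. Once given DNA barcodes and pooled alongside a tag-only sample, they were incubated for 30 min at room temperature with 200 nmole of a random double-stranded 16-mer DNA library in Tris/NaCl/DTT/glycerol buffer, then washed, crosslinked (0.1% formaldehyde), proximity-ligated, PCR-amplified and sequenced on an Illumina NextSeq500. The binding signal of each hexamer is its read frequency for a factor divided by its frequency for the tag-only sample.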
# ELK1 = molecular target: T2, ELK1 (Homo sapiens, UniProt P19419 1-428); conditions: protein: recombinant; tags: N-terminal GST; dsDNA, one strand shown
# T2 sequence: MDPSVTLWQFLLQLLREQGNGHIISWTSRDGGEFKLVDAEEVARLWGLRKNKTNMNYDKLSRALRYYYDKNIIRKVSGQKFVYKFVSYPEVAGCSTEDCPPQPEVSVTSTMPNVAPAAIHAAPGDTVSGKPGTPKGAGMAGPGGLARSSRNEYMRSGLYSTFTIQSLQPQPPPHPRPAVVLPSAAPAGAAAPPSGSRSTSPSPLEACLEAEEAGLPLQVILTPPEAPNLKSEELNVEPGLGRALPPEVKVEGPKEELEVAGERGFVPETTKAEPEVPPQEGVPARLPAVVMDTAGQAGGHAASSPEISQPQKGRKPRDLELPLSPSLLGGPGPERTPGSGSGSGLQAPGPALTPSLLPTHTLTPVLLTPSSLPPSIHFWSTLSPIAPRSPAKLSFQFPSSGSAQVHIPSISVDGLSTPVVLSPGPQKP
# Summary of the method: as §1
# GABPA = molecular target: T3, GABPA (Homo sapiens, UniProt Q06546 1-454); conditions: protein: recombinant; tags: N-terminal GST; dsDNA, one strand shown
# T3 sequence: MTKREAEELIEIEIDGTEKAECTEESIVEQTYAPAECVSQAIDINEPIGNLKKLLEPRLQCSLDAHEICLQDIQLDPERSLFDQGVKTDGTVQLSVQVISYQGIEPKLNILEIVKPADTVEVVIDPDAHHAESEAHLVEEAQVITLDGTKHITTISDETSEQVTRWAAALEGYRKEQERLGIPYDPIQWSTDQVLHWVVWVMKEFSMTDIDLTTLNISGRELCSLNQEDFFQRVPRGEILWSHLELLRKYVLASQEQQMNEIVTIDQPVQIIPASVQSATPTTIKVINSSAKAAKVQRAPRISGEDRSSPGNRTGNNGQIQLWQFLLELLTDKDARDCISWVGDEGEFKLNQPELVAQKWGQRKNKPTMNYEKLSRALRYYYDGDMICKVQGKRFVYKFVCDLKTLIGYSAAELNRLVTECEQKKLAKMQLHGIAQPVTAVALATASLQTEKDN
# Summary of the method: as §1
# ERG = molecular target: T4, ERG (Homo sapiens, UniProt P11308 1-479); conditions: protein: recombinant; tags: N-terminal GST; dsDNA, one strand shown
# T4 sequence: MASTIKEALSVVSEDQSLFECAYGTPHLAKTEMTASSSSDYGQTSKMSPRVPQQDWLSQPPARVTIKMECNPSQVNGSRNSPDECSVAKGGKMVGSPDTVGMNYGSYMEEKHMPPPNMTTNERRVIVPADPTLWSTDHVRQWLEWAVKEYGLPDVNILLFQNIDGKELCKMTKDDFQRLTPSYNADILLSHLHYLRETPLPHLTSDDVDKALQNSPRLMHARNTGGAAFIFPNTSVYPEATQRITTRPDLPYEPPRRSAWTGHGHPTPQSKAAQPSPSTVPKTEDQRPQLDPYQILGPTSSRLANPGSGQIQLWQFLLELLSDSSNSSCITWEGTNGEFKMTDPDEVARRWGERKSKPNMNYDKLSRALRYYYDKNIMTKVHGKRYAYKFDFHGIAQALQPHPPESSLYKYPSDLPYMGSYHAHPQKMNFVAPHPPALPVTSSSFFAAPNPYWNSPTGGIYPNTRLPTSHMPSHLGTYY
# Summary of the method: as §1
# ELF1 = ELF1 (Homo sapiens, UniProt P32519 1-619); conditions: protein: recombinant; tags: N-terminal GST; dsDNA, one strand shown
# Summary of the method: as §1
# EHF = molecular target: T5, EHF (Homo sapiens, UniProt Q9NZC4 1-300); conditions: protein: recombinant; tags: N-terminal GST; dsDNA, one strand shown
# T5 sequence: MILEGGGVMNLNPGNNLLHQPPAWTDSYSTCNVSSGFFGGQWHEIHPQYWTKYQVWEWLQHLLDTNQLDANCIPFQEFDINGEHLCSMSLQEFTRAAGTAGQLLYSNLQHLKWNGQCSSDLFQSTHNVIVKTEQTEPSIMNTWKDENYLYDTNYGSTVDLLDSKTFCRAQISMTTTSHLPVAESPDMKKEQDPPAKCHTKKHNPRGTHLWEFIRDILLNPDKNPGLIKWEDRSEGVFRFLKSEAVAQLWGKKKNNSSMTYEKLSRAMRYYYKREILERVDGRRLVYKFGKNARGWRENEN
# Summary of the method: as §1
# SPI1 = SPI1 (Homo sapiens, UniProt P17947 1-270); conditions: protein: recombinant; tags: N-terminal GST; dsDNA, one strand shown
# Summary of the method: as §1
# SPIB = SPIB (Homo sapiens, UniProt Q01892 1-262); conditions: protein: recombinant; tags: N-terminal GST; dsDNA, one strand shown
# Summary of the method: as §1
# ELK3 = molecular target: T6, ELK3 (Homo sapiens, UniProt P41970 1-407); conditions: protein: recombinant; tags: N-terminal GST; dsDNA, one strand shown
# T6 sequence: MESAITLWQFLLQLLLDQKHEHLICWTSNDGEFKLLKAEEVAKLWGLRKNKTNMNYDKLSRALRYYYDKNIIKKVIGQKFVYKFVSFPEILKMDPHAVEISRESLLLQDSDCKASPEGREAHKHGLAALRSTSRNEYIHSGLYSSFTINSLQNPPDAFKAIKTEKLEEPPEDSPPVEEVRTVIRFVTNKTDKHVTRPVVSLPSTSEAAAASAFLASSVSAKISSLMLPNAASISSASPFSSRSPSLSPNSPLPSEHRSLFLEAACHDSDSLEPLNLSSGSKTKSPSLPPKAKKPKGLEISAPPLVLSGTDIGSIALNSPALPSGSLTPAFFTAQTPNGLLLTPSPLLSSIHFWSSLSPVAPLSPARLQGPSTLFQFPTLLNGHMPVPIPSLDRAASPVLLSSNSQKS
# Summary of the method: as §1
# FEV = molecular target: T7, FEV (Homo sapiens, UniProt Q99581 1-238); conditions: protein: recombinant; tags: N-terminal GST; dsDNA, one strand shown
# T7 sequence: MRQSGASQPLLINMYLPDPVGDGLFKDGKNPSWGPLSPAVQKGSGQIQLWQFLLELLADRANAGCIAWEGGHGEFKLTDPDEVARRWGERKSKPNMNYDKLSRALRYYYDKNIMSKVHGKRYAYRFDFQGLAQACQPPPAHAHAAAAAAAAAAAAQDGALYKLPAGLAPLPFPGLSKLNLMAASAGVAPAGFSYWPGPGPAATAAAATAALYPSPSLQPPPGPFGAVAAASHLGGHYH
# Summary of the method: as §1
# ETV5 = ETV5 (Homo sapiens, UniProt P41161 1-510); conditions: protein: recombinant; tags: N-terminal GST; dsDNA, one strand shown
# Summary of the method: as §1
# HSF1 = HSF1 (Homo sapiens, UniProt Q00613 1-529); conditions: protein: recombinant; tags: N-terminal GST; chain copies: 3; dsDNA, one strand shown
# Summary of the method: as §1
# SPIC = molecular target: T8, SPIC (Homo sapiens, UniProt Q8N5J4 1-248); conditions: protein: recombinant; tags: N-terminal GST; dsDNA, one strand shown
# T8 sequence: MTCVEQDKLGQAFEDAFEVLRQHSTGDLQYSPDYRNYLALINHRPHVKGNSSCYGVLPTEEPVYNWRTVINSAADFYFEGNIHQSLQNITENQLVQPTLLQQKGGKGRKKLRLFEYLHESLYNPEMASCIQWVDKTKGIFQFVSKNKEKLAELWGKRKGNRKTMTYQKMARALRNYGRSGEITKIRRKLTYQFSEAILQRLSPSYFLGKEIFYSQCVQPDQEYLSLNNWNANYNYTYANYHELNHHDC
# Summary of the method: as §1
# ELF4 = ELF4 (Homo sapiens, UniProt Q99607 1-663); conditions: protein: recombinant; tags: N-terminal GST; dsDNA, one strand shown
# Summary of the method: as §1
# ELK4 = molecular target: T9, ELK4 (Homo sapiens, UniProt P28324-2 1-405); conditions: protein: recombinant; tags: N-terminal GST; dsDNA, one strand shown
# T9 sequence: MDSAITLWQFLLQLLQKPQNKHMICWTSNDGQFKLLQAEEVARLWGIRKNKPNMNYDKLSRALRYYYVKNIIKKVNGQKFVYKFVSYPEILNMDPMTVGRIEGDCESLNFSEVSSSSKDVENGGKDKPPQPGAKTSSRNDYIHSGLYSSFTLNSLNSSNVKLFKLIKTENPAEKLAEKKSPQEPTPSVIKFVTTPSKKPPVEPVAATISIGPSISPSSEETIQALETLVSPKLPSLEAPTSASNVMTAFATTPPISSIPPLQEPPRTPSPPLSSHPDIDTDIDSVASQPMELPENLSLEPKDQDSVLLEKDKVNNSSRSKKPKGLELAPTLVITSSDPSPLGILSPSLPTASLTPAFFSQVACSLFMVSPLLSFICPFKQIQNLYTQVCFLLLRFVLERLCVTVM
# Summary of the method: as §1
# ETV2 = molecular target: T10, ETV2 (Homo sapiens, UniProt O00321 1-342); conditions: protein: recombinant; tags: N-terminal GST; dsDNA, one strand shown
# T10 sequence: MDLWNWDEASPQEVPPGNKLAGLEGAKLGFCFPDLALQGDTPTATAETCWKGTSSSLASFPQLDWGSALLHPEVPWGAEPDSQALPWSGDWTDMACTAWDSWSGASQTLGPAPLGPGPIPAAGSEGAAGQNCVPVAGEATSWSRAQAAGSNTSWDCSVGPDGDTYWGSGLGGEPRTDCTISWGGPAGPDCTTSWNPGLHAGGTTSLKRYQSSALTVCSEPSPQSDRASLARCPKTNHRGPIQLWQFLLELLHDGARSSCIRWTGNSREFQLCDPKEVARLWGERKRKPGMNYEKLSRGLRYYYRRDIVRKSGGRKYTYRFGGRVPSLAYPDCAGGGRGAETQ
# Summary of the method: as §1
# ELF3 = molecular target: T11, ELF3 (Homo sapiens, UniProt P78545 1-371); conditions: protein: recombinant; tags: N-terminal GST; dsDNA, one strand shown
# T11 sequence: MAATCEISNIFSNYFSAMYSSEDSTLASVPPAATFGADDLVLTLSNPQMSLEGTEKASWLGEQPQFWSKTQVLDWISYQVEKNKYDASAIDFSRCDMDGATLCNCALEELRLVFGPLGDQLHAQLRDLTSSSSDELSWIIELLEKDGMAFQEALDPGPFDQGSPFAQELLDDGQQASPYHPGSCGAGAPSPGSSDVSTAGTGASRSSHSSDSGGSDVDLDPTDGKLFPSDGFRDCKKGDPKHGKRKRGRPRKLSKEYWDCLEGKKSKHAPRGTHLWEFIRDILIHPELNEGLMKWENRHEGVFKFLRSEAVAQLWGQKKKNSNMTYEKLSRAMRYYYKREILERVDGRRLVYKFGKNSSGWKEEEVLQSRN
# Summary of the method: as §1
# ETV1 = ETV1 (Homo sapiens, UniProt P50549 1-477); conditions: protein: recombinant; tags: N-terminal GST; dsDNA, one strand shown
# Summary of the method: as §1
# Sequence of ELF4 (Q99607 whole entry): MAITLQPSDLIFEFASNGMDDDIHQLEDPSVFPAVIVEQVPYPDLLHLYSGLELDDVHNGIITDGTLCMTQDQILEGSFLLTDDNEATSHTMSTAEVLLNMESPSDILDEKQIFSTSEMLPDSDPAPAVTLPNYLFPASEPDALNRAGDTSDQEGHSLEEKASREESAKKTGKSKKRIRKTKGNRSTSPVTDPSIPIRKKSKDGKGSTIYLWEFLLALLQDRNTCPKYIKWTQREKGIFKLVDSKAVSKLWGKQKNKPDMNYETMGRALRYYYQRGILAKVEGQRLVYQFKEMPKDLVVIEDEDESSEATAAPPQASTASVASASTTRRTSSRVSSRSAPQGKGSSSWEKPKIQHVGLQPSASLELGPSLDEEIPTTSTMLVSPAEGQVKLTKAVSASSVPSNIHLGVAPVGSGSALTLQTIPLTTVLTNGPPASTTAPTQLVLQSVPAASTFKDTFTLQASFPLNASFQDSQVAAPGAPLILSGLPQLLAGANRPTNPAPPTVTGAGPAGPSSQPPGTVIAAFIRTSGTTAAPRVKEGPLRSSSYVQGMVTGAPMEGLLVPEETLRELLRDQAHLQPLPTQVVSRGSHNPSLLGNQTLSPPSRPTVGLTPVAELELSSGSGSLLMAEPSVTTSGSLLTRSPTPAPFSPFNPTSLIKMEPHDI
# Sequence of ETV5 (P41161 whole entry): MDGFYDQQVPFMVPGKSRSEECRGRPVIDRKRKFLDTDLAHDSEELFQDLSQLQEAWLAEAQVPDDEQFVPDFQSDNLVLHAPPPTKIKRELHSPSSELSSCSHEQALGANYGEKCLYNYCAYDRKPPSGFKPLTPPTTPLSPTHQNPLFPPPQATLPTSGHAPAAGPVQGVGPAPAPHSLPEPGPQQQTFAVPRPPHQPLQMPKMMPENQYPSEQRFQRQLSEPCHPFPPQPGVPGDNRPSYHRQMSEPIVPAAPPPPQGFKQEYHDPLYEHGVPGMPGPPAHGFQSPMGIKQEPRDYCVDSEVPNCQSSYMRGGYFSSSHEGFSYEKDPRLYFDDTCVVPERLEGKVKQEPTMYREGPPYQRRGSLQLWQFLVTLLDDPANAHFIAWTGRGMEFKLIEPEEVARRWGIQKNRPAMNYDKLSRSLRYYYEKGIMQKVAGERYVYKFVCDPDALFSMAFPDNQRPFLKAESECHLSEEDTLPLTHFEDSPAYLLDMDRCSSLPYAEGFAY
# Sequence of HSF1 (Q00613 whole entry): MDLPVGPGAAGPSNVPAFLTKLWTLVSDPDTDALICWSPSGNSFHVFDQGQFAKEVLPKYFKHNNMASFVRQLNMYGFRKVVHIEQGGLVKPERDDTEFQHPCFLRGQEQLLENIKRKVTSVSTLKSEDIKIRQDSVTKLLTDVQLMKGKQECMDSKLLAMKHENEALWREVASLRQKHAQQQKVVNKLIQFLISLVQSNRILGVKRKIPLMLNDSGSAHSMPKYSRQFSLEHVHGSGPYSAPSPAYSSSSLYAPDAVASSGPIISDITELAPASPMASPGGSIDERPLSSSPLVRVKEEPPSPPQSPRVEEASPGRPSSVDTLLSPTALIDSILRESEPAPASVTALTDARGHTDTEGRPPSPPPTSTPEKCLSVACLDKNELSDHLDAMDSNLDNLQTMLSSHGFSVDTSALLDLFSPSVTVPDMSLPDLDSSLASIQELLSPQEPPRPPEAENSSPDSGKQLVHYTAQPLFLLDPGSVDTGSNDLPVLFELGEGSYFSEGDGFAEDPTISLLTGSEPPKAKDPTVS
# Sequence of ETV1 (P50549 whole entry): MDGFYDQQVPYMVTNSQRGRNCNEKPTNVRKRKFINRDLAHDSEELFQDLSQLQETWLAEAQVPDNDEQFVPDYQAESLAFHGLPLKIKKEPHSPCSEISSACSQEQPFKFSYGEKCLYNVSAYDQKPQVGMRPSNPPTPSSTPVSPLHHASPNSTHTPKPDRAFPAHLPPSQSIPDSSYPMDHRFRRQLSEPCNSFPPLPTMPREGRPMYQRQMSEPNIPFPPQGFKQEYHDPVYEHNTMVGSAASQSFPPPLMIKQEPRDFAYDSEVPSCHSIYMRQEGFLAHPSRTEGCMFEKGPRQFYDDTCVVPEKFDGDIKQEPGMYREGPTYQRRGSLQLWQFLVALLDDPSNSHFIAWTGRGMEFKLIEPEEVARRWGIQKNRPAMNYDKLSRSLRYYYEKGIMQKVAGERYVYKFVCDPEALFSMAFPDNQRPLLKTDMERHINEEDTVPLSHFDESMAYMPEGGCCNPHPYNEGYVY
# Sequence of ELF1 (P32519 whole entry): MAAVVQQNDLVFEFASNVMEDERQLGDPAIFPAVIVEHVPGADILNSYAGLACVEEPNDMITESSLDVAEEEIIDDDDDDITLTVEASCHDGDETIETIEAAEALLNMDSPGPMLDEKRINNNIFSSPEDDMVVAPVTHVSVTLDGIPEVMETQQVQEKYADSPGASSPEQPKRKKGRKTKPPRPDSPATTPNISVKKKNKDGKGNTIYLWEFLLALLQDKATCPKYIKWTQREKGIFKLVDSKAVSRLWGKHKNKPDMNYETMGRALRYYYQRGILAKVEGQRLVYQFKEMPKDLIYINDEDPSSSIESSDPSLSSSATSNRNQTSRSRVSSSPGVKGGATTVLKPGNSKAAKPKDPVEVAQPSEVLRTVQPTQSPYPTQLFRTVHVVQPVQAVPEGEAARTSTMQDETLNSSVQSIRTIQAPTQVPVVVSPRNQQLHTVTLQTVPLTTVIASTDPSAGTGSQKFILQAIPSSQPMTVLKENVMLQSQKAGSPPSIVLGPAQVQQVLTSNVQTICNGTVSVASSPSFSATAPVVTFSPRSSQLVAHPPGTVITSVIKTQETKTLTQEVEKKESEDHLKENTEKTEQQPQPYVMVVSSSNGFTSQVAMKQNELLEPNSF
# Sequence of SPIB (Q01892 whole entry): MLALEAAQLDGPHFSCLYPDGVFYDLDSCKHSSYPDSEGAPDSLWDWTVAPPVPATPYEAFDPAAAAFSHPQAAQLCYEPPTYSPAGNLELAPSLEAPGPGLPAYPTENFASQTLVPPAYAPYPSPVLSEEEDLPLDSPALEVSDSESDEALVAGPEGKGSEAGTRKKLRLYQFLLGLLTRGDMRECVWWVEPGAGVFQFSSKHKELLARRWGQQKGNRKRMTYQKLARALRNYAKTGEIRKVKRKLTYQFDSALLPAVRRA
sequence,measurement,setting,value
GTTTGA,binding signal,FLI1,"1.29 fold enrichment (6-mer frequency, TF over GST control)"
same,binding signal,ELK1,"1.19 fold enrichment (6-mer frequency, TF over GST control)"
same,binding signal,GABPA,"1.36 fold enrichment (6-mer frequency, TF over GST control)"
same,binding signal,ERG,"1.12 fold enrichment (6-mer frequency, TF over GST control)"
same,binding signal,ELF1,"1.16 fold enrichment (6-mer frequency, TF over GST control)"
same,binding signal,EHF,"1.06 fold enrichment (6-mer frequency, TF over GST control)"
same,binding signal,SPI1,"1.23 fold enrichment (6-mer frequency, TF over GST control)"
same,binding signal,SPIB,"1.16 fold enrichment (6-mer frequency, TF over GST control)"
same,binding signal,ELK3,"1.12 fold enrichment (6-mer frequency, TF over GST control)"
same,binding signal,FEV,"1.13 fold enrichment (6-mer frequency, TF over GST control)"
same,binding signal,ETV5,"1.19 fold enrichment (6-mer frequency, TF over GST control)"
same,binding signal,HSF1,"1.03 fold enrichment (6-mer frequency, TF over GST control)"
same,binding signal,SPIC,"1.25 fold enrichment (6-mer frequency, TF over GST control)"
same,binding signal,ELF4,"1.13 fold enrichment (6-mer frequency, TF over GST control)"
same,binding signal,ELK4,"1.28 fold enrichment (6-mer frequency, TF over GST control)"
same,binding signal,ETV2,"1.22 fold enrichment (6-mer frequency, TF over GST control)"
same,binding signal,ELF3,"1.15 fold enrichment (6-mer frequency, TF over GST control)"
same,binding signal,ETV1,"1.2 fold enrichment (6-mer frequency, TF over GST control)"
